Among the data in PubChem BioAssay (NCI) are growth values, retold here.

What all share (assay): NCI-60 one-dose screen, 48 h (100 = growth as untreated, 0 = no growth, -100 = all killed)
Common to all, as to settings: 10 µM unless noted

For test [1], the system named is MOLT-4 leukemia.
Test [2] has as its system SR leukemia.
Test [3] concerns RPMI-8226 leukemia.
Test [4] relates to OVCAR-8 ovarian.
The subject of test [5] is OVCAR-5 ovarian.
Test [6] relates to OVCAR-4 ovarian.
The subject of test [7] is SK-OV-3 ovarian.
Test [8] relates to IGROV1 ovarian.
Test [9] has as its system OVCAR-3 ovarian.
Test [10] deals with HS 578T breast.
In test [11] the test system is NCI/ADR-RES ovarian.
For test [12], the system named is T-47D breast.
Test [13] relates to BT-549 breast.
The subject of test [14] is MDA-MB-435 melanoma.
In test [15] the test system is SW-620 colon.
In test [16] the test system is MCF7 breast.
The test system of test [17] is HCT-116 colon.
Test [18] concerns HCC-2998 colon.
The test system of test [19] is KM12 colon.

Compounds without any hit were thinned out: in the full panel of roughly 83,000, 20% have a hit.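 Each cell line was grown in a 96-well plate and treated with one concentration of compound for 48 hours. Values below 10 were considered active.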 Values without a mark were called inactive. Calls of active or inactive are those of the source.

For the molecule `C[Se]/C=C1/C(=O)N(c2c(Cl)cccc2Cl)c2ccccc21`, the growth in test [1] was 10.2%; in test [2], 2.07% (active); in test [3], 2.93% (active); in test [4], -15.2% (active); in test [5] it was 28.7%; in [6] it was 34.3%. In addition, the growth in test [7] was 61.5%; in [8] it was 44.7%; in test [9], 20.3%; in [10], 13%; in [11] it was 9.06% (active); in test [12], 65.8%. Besides, the growth in test [13] is -35.6% (active); in [14], -30.3% (active); in test [15], 19.3%; in test [16] it was 17.3%; in test [17], 11.4%; in test [18] it was 77.2%. In [19], the growth was 72%.
For `CCOP(=O)(NC)OCC`, the growth is 127% in test [1]; 71.3% in [2]; 92.8% in test [3]; 115% in [4]; 91.5% in test [5]; 105% in test [6]. Moreover, the growth in test [7] was 104%; in test [8], 105%; in test [9], 99.5%; in test [10] it was 98.4%; in test [11] it was 102%; in [12], 102%. Further, the growth in test [13] was 112%; in test [14], 132%; in test [15], 108%; in [16], 101%; in test [17] it was 92.1%; in [18], 112%. Also, the growth in [19] is 106%.
Turning to `O=S(=O)(F)c1cccc(Cl)c1C[P+](c1ccccc1)(c1ccccc1)c1ccccc1`, the growth was 112% in test [1]; 95.3% in [2]; 74.1% in test [3]; 84.3% in [4]; 94.8% in test [5]; 90.2% in test [6]. Further, the growth in test [7] is 89.2%; in test [8], 85.4%; in test [9] it was 96.5%; in test [10], 103%; in test [11], 109%; in test [12] it was 91.9%. In addition, the growth is 106% in test [13]; 84.4% in [14]; 100% in test [15]; 103% in [16]; 92.4% in test [17]; 99.4% in test [18]. Besides, in test [19], the growth is 102%.
Turning to `CC1=C(C)C(=O)O[C@@H]([C@](C)(O)[C@]2(O)CC[C@@]3(O)[C@@H]4C[C@H]5O[C@]56CC=CC(=O)[C@]6(C)[C@H]4CC[C@]23C)C1`, the growth in [1] is -12.7% (active); in test [2], -23.5% (active); in [3], -19.2% (active); in [4] it was -7.94% (active); in test [5] it was 21.7%; in test [6], 7.99% (active). In addition, the growth in test [7] is -19% (active); in [8], -36.7% (active); in test [9] it was -59.6% (active); in test [10], 9.59% (active); in test [11] it was 42.6%; in test [12], 0.829% (active). The growth in test [13] is -24.4% (active); in test [14] it was 3.13% (active); in test [15] it was -37% (active); in [16] it was -16.3% (active); in [17] it was -4.21% (active); in test [18], -69.8% (active).
Take `CC[C@H](C)[C@H](NC(=O)c1ncccn1)C(=O)N(C)[C@H](C[C@@H](OC(C)=O)c1nc(C(=O)N[C@@H](Cc2ccccc2)C[C@H](C)C(=O)OC)cs1)C(C)C`: the growth in test [1] is 20.2%; in [2], 14.7%; in test [3], 17.7%; in test [4], 22.8%; in test [5] it was 74.3%; in test [6], 50.6%. For the same molecule, the growth was 44.1% in test [7]; 49.5% in test [8]; -18.4% (active) in test [9]; 18.3% in [10]; 70.6% in [11]; 52.6% in test [12]. In addition, the growth is 5.49% (active) in [13]; -24.6% (active) in test [14]; 25.8% in [15]; 18.9% in test [16]; 2.48% (active) in [17]; 60.9% in [18].
For the molecule `CCOP(=O)(OCC)C(=O)N(CC)CC`, the growth in test [1] is 114%; in [2] it was 91.2%; in test [3], 89.2%; in [4] it was 96.1%; in [5] it was 111%; in test [6], 96.5%. Besides, the growth in [7] is 104%; in [8] it was 112%; in test [9] it was 109%; in test [10] it was 101%; in [11], 102%; in [12], 96.3%. Further, the growth in [13] is 95.1%; in [14], 97.8%; in [15] it was 99.6%; in test [16] it was 95.2%; in test [17], 104%; in [18], 110%. Further, the growth in test [19] was 98.2%.
For the molecule `Cc1cc(C(C)(C)C)ccc1O`, the growth in test [1] is 99.5%; in [2], 93.8%; in [3], 105%; in [4], 102%; in test [5], 120%; in test [6], 109%. Moreover, the growth was 100% in [7]; 107% in test [8]; 105% in test [9]; 99.8% in test [10]; 98.3% in [11]; 103% in [12]. Further, the growth in [13] is 109%; in test [14], 111%; in test [15], 108%; in test [16], 101%; in test [17] it was 95.6%; in [18], 106%. Moreover, the growth in test [19] is 103%.
